CYP2C9 act: increases human cytochrome P450 2C9 activity | P11712 | recombinant CYP2C9, luciferin-H conversion, luminescence; stronger effect = higher value; factor 1 = untreated enzyme, 0 = blocked | hit rate 1.4% among 96,000 | activation factor at 5 µM;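 active = activation factor of 2 or more for CYP2C9 at a 5 µM dose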
PostGolgi yeast: growth inhibition of a yeast mutant, post-Golgi transport screen. post-Golgi transport phenotypic cell assay. inhibition, % at 10 µM. hit rate 0.9% among 98,000. AID 739;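 also: yeast cells grown in 1536-well plates; yeast grown about 18 h at 30C before absorbance read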
CYP2C19 act: cytochrome P450 2C19 (human) activation. AID 1025. 96,000 tested, under 10 active. activation factor at 5 µM. recombinant CYP2C19, luciferin-H EGE luminescence; stronger effect = higher value; 0 = fully inhibited enzyme, 1 = untreated enzyme. P33261;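 active = activation factor of at least 2 at 5 µM in the primary screen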
Target sequence (P33261 whole entry, looked up): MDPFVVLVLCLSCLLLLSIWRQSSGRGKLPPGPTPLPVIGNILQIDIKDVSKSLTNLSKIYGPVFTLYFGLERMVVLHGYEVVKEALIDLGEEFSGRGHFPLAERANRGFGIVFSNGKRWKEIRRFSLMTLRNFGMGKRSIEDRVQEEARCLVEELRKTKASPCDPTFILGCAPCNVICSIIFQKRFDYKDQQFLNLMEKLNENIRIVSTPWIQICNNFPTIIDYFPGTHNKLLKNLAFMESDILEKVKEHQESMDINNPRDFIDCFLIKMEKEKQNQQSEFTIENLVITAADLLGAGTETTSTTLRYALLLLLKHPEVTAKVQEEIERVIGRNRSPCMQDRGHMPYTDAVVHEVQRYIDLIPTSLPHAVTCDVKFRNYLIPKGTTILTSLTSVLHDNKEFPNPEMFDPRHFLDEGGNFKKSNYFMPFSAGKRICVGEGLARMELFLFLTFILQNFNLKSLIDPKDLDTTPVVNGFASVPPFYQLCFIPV
PostGolgi ctrl: yeast control strain growth, post-Golgi counter-screen. efflux-deficient yeast background strain, growth absorbance A615, 16 h. hit rate 5% among 98,000. inhibition, % at 10 µM. AID 738
CYP2C19 inhib: blocks human cytochrome P450 2C19; CYP2C19 Supersomes, luciferin-H EGE luminescence, 30 min; AID 778; hit rate 21% among 96,000; inhibition, % at 5 µM; P33261;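 active = CYP2C19 inhibition above a set limit at 5 µM in the primary screen, cut at about 50% in these data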
CYP2C9 inhib: human CYP2C9 inhibition; AID 777; inhibition, % at 5 µM; CYP2C9 Supersomes, luciferin-H conversion, luminescence; hit rate 20% among 96,000;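 active = blocking of liver enzyme CYP2C9 beyond about 50% at 5 µM, limit read from the data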
A number is an active result; n = inactive; x = not tested or not shown. This is a sample that favours compounds with a hit; in the whole collection about 32% have one here. Rule as the data show it, unless noted: active = inhibition above about 30%; inactive = the rest.

SMILES	CYP2C9 act	PostGolgi yeast	CYP2C19 act	PostGolgi ctrl	CYP2C19 inhib	CYP2C9 inhib
CC1=C(C(=O)Nc2ccccc2)C(c2ccc(C)o2)N2C(=O)CSC2=N1 (configuration not stated)	n	n	n	n	64	n
CC(=O)c1cccc(NC(=O)CCS(=O)(=O)c2cccc3nonc23)c1	n	n	n	n	n	n
CCCn1c(C)cc(C(=O)CSc2nnc3n(CCC)c(=O)c4ccccc4n23)c1C	n	x	n	x	n	n
CCn1c(SCC(=O)NCc2ccco2)nnc1-c1c[nH]c2ccccc12	n	n	n	n	n	n
CC(C)(C)NC(=O)CSc1nnc(-c2ccncc2)n1Cc1ccccc1	n	n	n	n	80	50
CCN(CC)CCNC(=O)c1ccccn1	n	n	n	n	n	n
COc1ccc(-n2nc(C(=O)NCc3ccco3)c3ccccc3c2=O)cc1	n	n	n	n	n	n
Cn1c(=O)oc2cc(S(=O)(=O)Nc3ccc4c(c3)OCO4)ccc21	n	n	n	n	79.6	53.4
O=C(CSc1n[nH]c(-c2ccccc2)n1)c1ccccc1	n	n	n	n	n	n
CSc1ccc(S(=O)(=O)NCc2ccccc2)cc1	n	n	n	n	67.4	n
Fc1ccc(CNc2ncnc3c2cnn3-c2ccccc2)cc1	n	n	n	n	n	58
CCOC(=O)NCc1ccc(Cl)c(Cl)c1	n	n	n	36	n	n
COCCOC(=O)C1=C(C)NC(=O)NC1C1CC=CCC1 (configuration not stated)	n	n	n	n	96.5	n
O=C(C1CCCN(S(=O)(=O)c2ccc(Br)s2)C1)N1CCCCCC1 (configuration not stated)	n	n	n	n	63	n
C=CCc1ccc(OCC(O)CN2CCCCC2C)c(OC)c1 (configuration not stated)	n	n	n	n	n	n
CC(=O)NC(CCS(C)(=O)=O)C(=O)Nc1cccc(C(C)=O)c1 (configuration not stated)	n	n	n	n	n	n
C=CCc1ccc(OCC(O)CN2CCCCC2)c(OC)c1 (configuration not stated)	n	n	n	n	n	n
COc1ccc(C(=O)CSc2nnc(CNc3nc(-c4ccccc4)cs3)n2C)cc1	n	n	n	n	63.8	61.5
O=C(c1ccccc1F)N(Cc1ccccc1)C1CCS(=O)(=O)C1 (configuration not stated)	n	n	n	n	n	n
O=C(Oc1cc(-c2ccccc2)no1)c1ccc(Cl)cc1	n	n	n	n	n	n
Cc1cc2c(c(=O)n1Cc1cccnc1)C(c1ccccc1)C(C#N)=C(N)O2 (configuration not stated)	n	n	n	n	n	n
CCCOc1ccc(C2C(C(=O)c3ccc(C)o3)=C(O)C(=O)N2Cc2cccnc2)cc1 (configuration not stated)	n	x	n	x	n	59.1
CCc1ccc(-n2c(O)cnc2Nc2nc(C)cc(C)n2)cc1	n	n	n	n	n	n
COc1ccc2nc(C)c(C(=O)OCCN(C)C)cc2c1	n	x	n	x	n	n
CCCCN(CC)C(=O)CSc1cc(=O)n(C)c2ccccc12	n	n	n	n	64.2	n
SMILES	CYP2C9 act	PostGolgi yeast	CYP2C19 act	PostGolgi ctrl	CYP2C19 inhib	CYP2C9 inhib
COc1ccccc1N1CCN(Cc2ccco2)CC1	n	n	n	n	n	n
Nc1cccc(C(=O)Nc2ccccc2Cl)c1	n	n	n	n	n	n
CCOC(=O)c1c(C)[nH]c(C(=O)OCC(=O)NC2CCS(=O)(=O)C2)c1C (configuration not stated)	n	n	n	n	n	n
Cn1c(N)c(C(=O)COC(=O)c2ccc(Br)o2)c(=O)n(C)c1=O	n	n	n	n	n	n
CC(C)Oc1ccc(C(CC(=O)O)NC(=O)c2cccs2)cc1 (configuration not stated)	n	n	n	n	n	55
O=c1c(F)cn(C2CCCO2)c(=O)n1Cc1c(F)cccc1Cl (configuration not stated)	n	n	n	n	92	n
CCNc1nc(N)c(C(=C(C#N)C#N)c2ccccc2)s1	n	n	n	n	n	n
CCCCN(CCCC)S(=O)(=O)c1ccc(NS(=O)(=O)c2ccc(NC(C)=O)cc2)cc1	n	n	n	n	n	84.0
O=S(=O)(c1ccc2oc3ccccc3c2c1)N1CCOCC1	n	n	n	n	n	n
O=S(=O)(c1ccc(F)cc1)n1ccc(-c2cccc(OCc3ccc(Cl)cc3Cl)c2)n1	n	n	n	n	n	n
Cc1ccc(NS(=O)(=O)c2ccc(C(=O)N3CCN(c4ccccn4)CC3)cc2)cc1	n	n	n	n	n	n
COc1ccccc1NC(=O)N(Cc1ccccc1)c1ccccn1	n	n	n	45	n	n
COc1ccc(NC(=O)COC(=O)[C@@H]2CCCN2C(=O)c2cccs2)c(OC)c1	n	n	n	n	n	56.1
Cc1noc(/C=C/c2ccc(-c3ccccc3Cl)o2)c1[N+](=O)[O-]	n	n	n	n	n	n
CCC(CC)n1[nH]c(=O)cc1N	x	n	x	n	x	x
COc1ccc(Cc2nc(C(=O)Nc3ccccc3)cs2)cc1	n	n	n	n	88	90
O=C(CSCc1ccc(F)cc1)Nc1ccccc1	n	n	n	n	94.3	n
N#Cc1nc(N2CCCCC2)nc(N2CCOCC2)n1	n	n	n	n	n	n
O=C(CCC(=O)Nc1nnc(C2CCCCC2)s1)NCC1CCCO1 (configuration not stated)	n	n	n	n	n	n
O=C(Nc1ccc2c(c1)CCC2)c1cc2ccccc2o1	n	n	n	n	n	n
O=C(c1ccccc1)c1ccc(OCCCN2CCCCC2)cc1	n	n	n	n	n	n
Cc1c(C(=O)N2CCN(c3ccccn3)CC2)oc2ccccc12	n	n	n	n	85	n
CSc1ccc(Cn2nnc(C(=O)NCc3ccccc3)c2N)cc1	n	n	n	n	n	n
CCOC(=O)c1cnc2c(C(=O)OC)cccc2c1NCc1ccco1	n	n	n	n	n	54
N#CC(c1ccccc1)c1ccc2c(C(F)(F)F)cc(C(F)(F)F)nc2n1 (configuration not stated)	n	n	n	51	n	n
SMILES	CYP2C9 act	PostGolgi yeast	CYP2C19 act	PostGolgi ctrl	CYP2C19 inhib	CYP2C9 inhib
Cc1cccc(OCC(=O)NCc2ccncc2)c1C	n	n	n	n	74.2	55.1
CC1(C)Cc2c(sc3nc(SCC(=O)NCc4ccco4)n(-c4ccccc4)c(=O)c23)CS1	n	n	n	n	n	54
Cc1ccc(C(c2nnnn2CCC(C)C)N2CCN(C)CC2)cc1 (configuration not stated)	n	n	n	n	n	n
COc1ccc(-c2nnn(CC(=O)N(Cc3cccs3)C(C)C(=O)NC3CCCC3)n2)cc1OC (configuration not stated)	n	n	n	n	57	52
Cn1c(NCCCO)nc2c(c1=O)C1(CCCCC1)Cc1ccccc1-2	n	n	n	36	78	83
O=C1CC(Cc2ccccc2)C(=O)N1CCc1ccc2c(c1)OCO2 (configuration not stated)	n	n	n	n	86	n
CCOC(=O)c1[nH]c(COC(=O)c2ccccc2NC(=O)c2ccco2)c(C(=O)OCC)c1C	n	n	n	n	n	87.6
CCN1C(=O)c2cccc3c(S(=O)(=O)NC(Cc4c[nH]c5ccccc45)C(=O)O)ccc1c23 (configuration not stated)	n	n	n	n	n	n

Screening results from PubChem BioAssay.
